For 89 compounds, Potency results are on record in PubChem BioAssay AID588397 (National Center for Advancing Translational Sciences (NCATS), 2011).

Each structure is given as a SMILES string. “And” between values parts separate entries of the source, which are not always exact repeats. Equal entries are not always repeated. In all, about 1,300 compounds went through this assay and about 1,000 (77%) were called active. About 7% were inconclusive and are not listed. Calls come from the whole dose curve; as a rule, active = well fitted inhibition curve with a large enough effect; inconclusive = small, poorly fitted or top-dose-only effect; inactive = no such curve, though single readings can be large or run the other way. The set was probably picked from earlier hits. The list shows a part of the results.
Potency is the fitted concentration of half-maximal effect.

This assay in a line: qHTS of small molecules that selectively kill Giardia lamblia: Hit Validation.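 Note: viability measured as ATP content by luminescence so killing lowers signal; trophozoites exposed to compounds for 48 h anaerobically at 37 °C; nearly all actives have a fitted effect of over 65% in size.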 The note with it: Giardia lamblia trophozoite viability, dose-response; series mostly up to 38.3 µM. In outline:
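Each well holds 100 Giardia trophozoites and compound. After two days (48 hrs) at 37 deg C in anaerobic conditions, ATP is quantified by luminescence.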
A general note: Quantitative high-throughput screening tests each substance at several concentrations.
In the case of `COc1nn(C(C)C(=O)N2N=C(C(F)F)CC2(O)C(F)F)cc1[N+](=O)[O-]` (centres undefined), the Potency is 0.46 µM (active).
To `Cc1oc2c(c1C(=O)N1CCC(C)CC1)C(=O)c1ccccc1C2=O` belongs 3.65 µM (active); to `COc1ccc(C(=O)C(C)OC(=O)CNC(=O)c2ccco2)cc1` (centres undefined), 20.5 µM (active); to `Cc1cc([N+](=O)[O-])nn1Cc1noc(C(=O)NCc2ccc3c(c2)OCO3)n1`, “inactive”.
The value for `COc1ccc(NC(=O)CCCn2nc(C)c3c(C)n(-c4ccccc4)nc3c2=O)cc1OC` was “inactive”.
Take `N/C(=N/OC(=O)c1ccccc1Cl)c1ncc([N+](=O)[O-])s1`: the Potency is 1.63 µM (active).
The value for `Cc1ccc(-c2nc(-c3ccccc3)no2)c(Cl)c1` was 1.63 µM (active); that for `O=C(Nc1cccc2ccccc12)C12CC3CC(C1)CC(n1cnc([N+](=O)[O-])n1)(C3)C2` was 3.65 µM (active); that for `Cc1nc2c(ccc3nc(NC(=O)c4ccc5c(c4)OCCO5)sc32)s1` was 3.26 µM (active) and 3.65 µM (active).
`COc1ccccc1-n1cc2c([N+](=O)[O-])cc([N+](=O)[O-])cc2n1`: the Potency was 1.63 µM (active).
The value for `O=c1sc(N2CCN(c3ccc(F)cc3)CC2)nc2ccsc12` was “inactive”.
On to `COc1ccc(-n2nc([N+](=O)[O-])c(=NCCC3=CCCCC3)n2O)cc1`, for which the Potency is 4.1 µM (active).
To `Cc1[nH]n(C2=NCCS2)c(=O)c1N=Nc1cccc(C(F)(F)F)c1` belongs 6.5 µM (active); to `Cc1cc(C)cc(NC(=O)Cn2c(=O)oc3cc(S(=O)(=O)N4CCC(C)CC4)ccc32)c1`, “inactive”.
Consider `CCOC(=O)C1=C(C)N=c2s/c(=C/c3cccc([N+](=O)[O-])c3O)c(=O)n2C1c1ccccc1` (centres undefined), for which the Potency is 2.31 µM (active).
The value for `CN(C)C(=O)C[n+]1ccc(C(N)=O)cc1` was “inactive”; that for `CCN(CC)CCCC(C)Nc1c2ccc(Cl)cc2nc2ccc(OC)cc12` (centres undefined) was 0.13 µM (active); that for `NC(=O)c1ccsc1NC(=O)c1ccc(N2CCCC2=O)cc1` was 2.59 µM (active).
The value for `CCCSc1ccc2nc(NC(=O)OC)[nH]c2c1` was 0.516 µM (active); that for `CCN(C(=O)C1CCN(S(=O)(=O)c2ccc3c(c2)oc(=O)n3C)CC1)c1cccc(C)c1` was “inactive”; that for `NC(=O)c1ccc(NC(=O)COc2ccc([N+](=O)[O-])cc2Cl)cc1` was 1.16 µM (active).
Take `COc1ccc(C(=O)C(C)OC(=O)CNC(=O)C2CCCCC2)cc1` (centres undefined): the Potency was 4.6 µM (active).
To `CC(=O)c1cccc(NC(=O)c2ccc([N+](=O)[O-])o2)c1` belongs 1.16 µM (active); to `CN(C)c1cc(NC(=O)CNC(C)(C)CC(C)(C)C)c2ccccc2n1`, 1.03 µM (active); to `O=C(CCC(=O)Nc1ccc(Cl)cc1Cl)N/N=C/c1ccc([N+](=O)[O-])o1`, 0.818 µM (active).
To `COc1ccccc1C1C([N+](=O)[O-])=CC([N+](=O)[O-])=CN1C` (centres undefined) belongs 2.59 µM (active); to `COc1ccc(C(=O)NC2CCN(S(=O)(=O)c3ccc(F)cc3)CC2)cc1`, “inactive”.
The value for `CC(C)C(=O)NC(=S)Nc1ccc(S(=O)(=O)N2CCCC2)cc1` was “inactive”; that for `O=C(Nc1ccccc1)Nc1ncc([N+](=O)[O-])s1` was 4.1 µM (active); that for `CC12CN3CC(C)(CN(C1)C3c1ccc([N+](=O)[O-])o1)C2` (centres undefined) was 1.3 µM (active).
Turning to `COc1cc2sc3cc(NCCCN4CCOCC4)ccc3c(=O)c2cc1OC`, the Potency is 5.16 µM (active).
To `O=C(/C=C/c1cccnc1)/C=C/c1cccnc1` belongs 18.3 µM (active).
The value for `Cc1cc(N2CCN(C)CC2)nc2ccc(NC(=S)N3CCN(c4ccc(Cl)cc4)CC3)cc12` was 1.16 µM (active).
Turning to `O=C(NCc1ccccc1CN1CCCC1)c1cccc(S(=O)(=O)N2CCCC2)c1`, the Potency entry is “inactive”.
The value for `O=C(N/N=C/c1ccc([N+](=O)[O-])o1)C1CC1` was 1.16 µM (active).
The value for `Cc1cccc(N2CCN(C(=S)Nc3ccc4nc(N5CCN(C)CC5)cc(C)c4c3)CC2)c1C` was 1.03 µM (active); that for `CN(CCc1ccccc1)C(=O)c1cccc(NC(=O)Cc2cccc(NC(=O)C3CCN(C(=O)C4CCCC4)CC3)c2)c1` was “inactive”.
To `COc1ccc(CNC(=O)COc2cccnc2[N+](=O)[O-])cc1` belongs 6.5 µM (active).
Turning to `Cc1ccc(NC(=O)c2ccc([N+](=O)[O-])o2)cc1S(=O)(=O)N1CCOCC1`, the Potency was 0.729 µM (active).
The value for `Cc1ccc(-c2nnc(NC(=O)c3ccc([N+](=O)[O-])o3)o2)c(C)c1` was 0.41 µM (active).
The value for `Cc1cc(C(=O)COc2cccnc2[N+](=O)[O-])c(C)n1Cc1ccco1` was 0.65 µM (active).
On to `CCC(Oc1ccccc1)C(=O)Nc1ncc([N+](=O)[O-])s1` (centres undefined), for which the Potency was 0.103 µM (active).
`Cc1cc2ccccn2c1C(=O)c1ccc([N+](=O)[O-])cc1[N+](=O)[O-]`: the Potency is 4.6 µM (active).
To `CCC(=O)Nc1nc(-c2cc([N+](=O)[O-])cs2)cs1` belongs 1.3 µM (active); to `COc1ccc(OC)c2sc(N3CCN(C(=O)c4ccc([N+](=O)[O-])s4)CC3)nc12`, 2.59 µM (active); to `CC(C)(C)c1cc(C(=O)N/N=C/c2ccncc2)n[nH]1`, “inactive”.
To `CCC(C(=O)N1CCOCC1)n1nc(C)n2c(cc3cc(C)ccc32)c1=O` (centres undefined) belongs “inactive”; to `CC(=O)N1CCc2c(sc(NC(=O)c3ccc([N+](=O)[O-])o3)c2C#N)C1`, 1.16 µM (active).
The value for `O=C(Nc1ccc2cn[nH]c2c1)c1ccc(S(=O)(=O)N2CCOCC2)cc1` was “inactive”; that for `O=C(Oc1cccc2c(O)cccc12)c1ccccc1Cl` was “inactive”.
With `CCC(=O)N1CCN(c2ccc(NC(=O)c3ccc([N+](=O)[O-])o3)cc2Cl)CC1`, the Potency is 0.65 µM (active).
`CC(C)C(=O)N1CCN(c2ccc(NC(=O)c3ccc([N+](=O)[O-])o3)cc2)CC1`: the Potency was 1.03 µM (active).
The value for `O=C(Nc1cccnc1)c1ccc([N+](=O)[O-])o1` was 1.3 µM (active).
The value for `Cc1ccc(C2=NCCn3c2c2ccc(C(F)(F)F)cc2[n+]3[O-])cc1` was 0.13 µM (active); that for `COc1ccc2nc(C)cc(N/N=C/c3cccc(OC)c3O)c2c1` was 0.918 µM (active); that for `CC1=C(C(=O)Nc2ccc(CC(=O)NCc3ccc(OC(C)C)cc3)cc2)SCCO1` was 4.1 µM (active).
The value for `CC(Nc1nc(N2CCN(CCO)CC2)nc2ccccc12)c1ccccc1` (centres undefined) was 1.03 µM (active); that for `O=C(Nc1ncc([N+](=O)[O-])s1)c1ccccc1Br` was 0.206 µM (active); that for `CCOCCOc1nc2c(c(=O)n(C)c(=O)n2C)n1Cc1ccc(C)cc1` was “inactive”.
In the case of `O=C1CC(SC(=Nc2ccccc2)Nc2ccccc2)C(=O)N1c1cccc2ccccc12` (centres undefined), the Potency entry is “inactive”.
`CC1(C)CC(N=c2cc(-c3ccccc3)oc3ccc(Cl)cc23)CC(C)(C)N1`: the Potency was 0.65 µM (active).
Regarding `CN1CCN(c2ccc(NC(=O)c3ccc4c(c3)OCCO4)cc2Cl)CC1`, the Potency was 5.16 µM (active).
To `COc1ccccc1C1OC2=C(Nc3ccc([N+](=O)[O-])cc3N2)C1=O` (centres undefined) belongs 3.65 µM (active); to `Cc1ccc(CCN=c2c([N+](=O)[O-])nn(-c3ccccc3)n2O)cc1`, 7.29 µM (active).
To `CN(C(=O)CN1CCN(c2ccc([N+](=O)[O-])cn2)CC1)c1ccccc1` belongs 4.1 µM (active).
The value for `O=[N+]([O-])c1cncn1CCN1CCOCC1` was 0.326 µM (active); that for `Cc1ccc(CNC(=O)c2ccc([N+](=O)[O-])o2)cc1` was 1.83 µM (active).
Take `N/C(=N/OC(=O)c1ccc(Cl)cc1)c1ncc([N+](=O)[O-])s1`: the Potency is 1.3 µM (active).
For the compound `Cc1ccc(SCCNC(=O)c2ccccc2F)cc1`, the Potency result was “inactive”.
Take `COc1ccc(C(=O)c2c3ccc([N+](=O)[O-])cc3[n+]([O-])n2CCCC(N)=O)cc1`: the Potency was 4.1 µM (active).
To `COc1cc(/C=C/c2ccc3cccc(OC)c3n2)c(OC(C)=O)c([N+](=O)[O-])c1` belongs 1.83 µM (active); to `c1ccc(-c2nc(-c3cnc4ccccc4n3)cs2)cc1`, 5.79 µM (active).
In the case of `Cc1ccc2nc(N/N=C\c3ccc([N+](=O)[O-])o3)nc(-c3ccccc3)c2c1`, the Potency is 0.46 µM (active).
The value for `CC1=NN(c2nc3ccccc3[nH]2)C(=O)/C1=C/N(C)C` was 3.65 µM (active); that for `N/C(=N\OC(=O)c1ccc(Cl)cc1[N+](=O)[O-])c1ccccn1` was 8.18 µM (active); that for `O=C(CSc1cccc[n+]1[O-])Nc1cc2c(cc1Cl)C(=O)c1ccccc1C2=O` was 2.9 µM (active).
The value for `COc1ccc(CC(=O)NCC(=O)Nc2ccccc2Br)cc1` was “inactive”; that for `CCOC(=O)C1=C(C)N=c2s/c(=C\c3ccc(O)c([N+](=O)[O-])c3)c(=O)n2C1c1ccccc1OC` (centres undefined) was 2.05 µM (active).
The value for `COc1ccc(-c2nc3ccccc3n2OCC(=O)O)cc1` was 5.79 µM (active); that for `Cc1ccc(N2CC(C(=O)Nc3ncc([N+](=O)[O-])s3)CC2=O)cc1` (centres undefined) was 0.365 µM (active).
For the compound `CCOc1cc([N+](=O)[O-])cc(/C=C2/NC(=O)N(Cc3ccccc3F)C2=O)c1O`, the Potency was 1.63 µM (active).
To `COC(=O)c1c(NC(=O)c2ccc([N+](=O)[O-])o2)sc2c1CCN(C(C)C)C2` belongs 0.818 µM (active); to `CC(CC(=O)Nc1ncc([N+](=O)[O-])s1)c1ccccc1` (centres undefined), 0.206 µM (active); to `O=C(c1ccc([N+](=O)[O-])o1)N1CCN(c2nc3ccc(F)cc3s2)CC1`, 1.83 µM (active).
To `COc1ccc(NS(=O)(=O)c2ccc3oc4ccccc4c3c2)cn1` belongs “inactive”; to `Cc1cc(N2CCN(C)CC2)nc2ccc(NC(=S)N3CCN(c4cccc(Cl)c4)CC3)cc12`, 1.16 µM (active).
With `O=C(c1ccc2c3n(nc2c1)-c1ccccc1CO3)N1CCCCC1`, the Potency is 2.31 µM (active).
The value for `O=[N+]([O-])c1ccc(Oc2cccc(Br)c2)c2ccncc12` was 2.05 µM (active).
To `COc1cccc(NC2c3ccccc3C(=O)N2Cc2ccco2)c1` (centres undefined) belongs “inactive”.
